Drawing on PubChem BioAssay (EPA / NIEHS), this text covers outcome and AC50 for five compounds.

For assay [1], the target named is Cellular tumor antigen p53 (Homo sapiens) (UniProt P04637). The experiment in a line: TOX21_p53_BLA_p2_ratio: Tox21 HCT-116 p53 Agonism Beta-lactamase Assay, Ratio, Phase 2 (AID 2283592). The method, boiled down: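 HCT116 cells carrying a p53-responsive beta-lactamase reporter were plated, incubated 5 h at 37C, then dosed with compounds in DMSO (217-fold dilution) for 16 h. CCF4-AM substrate was added for 2 h at room temperature; the 460/530 nm emission ratio gave gain-of-signal activity relative to DMSO.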
Chain of Cellular tumor antigen p53 (Homo sapiens) (P04637 whole entry, looked up): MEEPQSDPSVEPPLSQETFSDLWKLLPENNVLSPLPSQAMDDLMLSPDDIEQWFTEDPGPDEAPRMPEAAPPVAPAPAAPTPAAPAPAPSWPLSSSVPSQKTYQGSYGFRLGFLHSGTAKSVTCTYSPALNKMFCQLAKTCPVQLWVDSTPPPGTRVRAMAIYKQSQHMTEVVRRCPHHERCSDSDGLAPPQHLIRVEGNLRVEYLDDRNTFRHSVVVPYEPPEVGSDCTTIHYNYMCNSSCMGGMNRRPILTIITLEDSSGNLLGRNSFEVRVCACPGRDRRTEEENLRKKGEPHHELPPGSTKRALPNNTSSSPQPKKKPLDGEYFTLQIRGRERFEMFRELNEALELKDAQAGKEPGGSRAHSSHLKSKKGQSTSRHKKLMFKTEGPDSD

A short description of assay [2]: TOX21_p53_BLA_p3_viability: Viability Assessment in the Tox21 HCT-116 p53 Agonism Beta-lactamase Assay, Phase 3 (AID 2283593).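 Note: cells exposed to compound for 16 h before reading.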 The method, boiled down:
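HCT116 cells, 4000/well, dosed 5 h after plating by pin transfer (217-fold dilution from DMSO stock) and incubated 16 h at 37C, 5% CO2. Viability read as ATP luminescence with CellTiter-Glo after 30 min at room temperature.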

Assay [3] addresses Cellular tumor antigen p53 (Homo sapiens) (UniProt P04637). As to the kind of experiment: TOX21_p53_BLA_p3_ratio: Tox21 HCT-116 p53 Agonism Beta-lactamase Assay, Ratio, Phase 3 (AID 2283596). In short, it runs like this: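 HCT116 p53-bla cells (4000/well) given compound in DMSO (217-fold dilution) after 5 h, incubated 16 h at 37C. CCF4-AM substrate 2 h at room temperature; 460/530 nm emission ratio, gain fitted against DMSO.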

For assay [4] the target is unchanged. The experiment in a line: TOX21_p53_BLA_p5_ratio: Tox21 HCT-116 p53 Agonism Beta-lactamase Assay, Ratio, Phase 5 (AID 2283599). In short, it runs like this: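 HCT-116 p53-bla cells (4000/well) plated 5 h, dosed with compound (217-fold DMSO dilution) for 16 h at 37 C; CCF4-AM substrate 2 h at room temperature. Activity is the 460/530 nm emission ratio (405 nm excitation), fitted in gain-of-signal direction versus DMSO.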

Assay [5] in a line: TOX21_p53_BLA_p5_viability: Viability Assessment in the Tox21 HCT-116 p53 Agonism Beta-lactamase Assay, Phase 5 (AID 2283600). In short, it runs like this: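 Cells were plated at 4000/well, rested 5 h at 37C, then given compounds in DMSO (217-fold dilution) for 16 h at 37C, 5% CO2. Following the CCF4-AM beta-lactamase read, CellTiter-Glo was added and luminescence was read after 30 min at room temperature.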

For assay [6], the target named is Cellular tumor antigen p53 (Homo sapiens) (UniProt P04637). The experiment in a line: TOX21_p53_BLA_p4_ratio: Tox21 HCT-116 p53 Agonism Beta-lactamase Assay, Ratio, Phase 4 (AID 2283601). The method, boiled down: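 HCT-116 p53 beta-lactamase reporter cells (4000/well) preincubated 5 h, then compound (217-fold dilution of DMSO stock) for 16 h at 37C. CCF4-AM substrate added 2 h at room temperature; 460/530 nm emission ratio fitted upward versus DMSO.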

A short description of assay [7]: TOX21_p53_BLA_p4_viability: Viability Assessment in the Tox21 HCT-116 p53 Agonism Beta-lactamase Assay, Phase 4 (AID 2283597).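 Note: hits lower the luminescence signal meaning cytotoxicity.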 In short, it runs like this: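 HCT116 p53-bla cells (4000/well) rested 5 h at 37C, then received compounds in DMSO (217-fold dilution) for 16 h at 37C, 5% CO2. CellTiter-Glo was added after the CCF4-AM read, and luminescence was read after 30 min at room temperature.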

The target of assay [8] is PGR (gene 5241) (UniProt P06401). As to the kind of experiment: TOX21_PR_BLA_Followup_Agonist_ratio: Tox21 HEK293 Progesterone Receptor (PR) Agonism Beta-lactamase Follow-Up Assay, Ratio (AID 2283933). The method, boiled down: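 Agonist-mode follow-up in HEK293T cells carrying a UAS-driven beta-lactamase reporter, grown in 2% charcoal-stripped serum. Compounds act for 16 hr; activity is the ch2/ch1 cleavage ratio, with same-well CellTiter-Glo viability run in parallel.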
Chain of PGR (gene 5241) (P06401 whole entry, looked up): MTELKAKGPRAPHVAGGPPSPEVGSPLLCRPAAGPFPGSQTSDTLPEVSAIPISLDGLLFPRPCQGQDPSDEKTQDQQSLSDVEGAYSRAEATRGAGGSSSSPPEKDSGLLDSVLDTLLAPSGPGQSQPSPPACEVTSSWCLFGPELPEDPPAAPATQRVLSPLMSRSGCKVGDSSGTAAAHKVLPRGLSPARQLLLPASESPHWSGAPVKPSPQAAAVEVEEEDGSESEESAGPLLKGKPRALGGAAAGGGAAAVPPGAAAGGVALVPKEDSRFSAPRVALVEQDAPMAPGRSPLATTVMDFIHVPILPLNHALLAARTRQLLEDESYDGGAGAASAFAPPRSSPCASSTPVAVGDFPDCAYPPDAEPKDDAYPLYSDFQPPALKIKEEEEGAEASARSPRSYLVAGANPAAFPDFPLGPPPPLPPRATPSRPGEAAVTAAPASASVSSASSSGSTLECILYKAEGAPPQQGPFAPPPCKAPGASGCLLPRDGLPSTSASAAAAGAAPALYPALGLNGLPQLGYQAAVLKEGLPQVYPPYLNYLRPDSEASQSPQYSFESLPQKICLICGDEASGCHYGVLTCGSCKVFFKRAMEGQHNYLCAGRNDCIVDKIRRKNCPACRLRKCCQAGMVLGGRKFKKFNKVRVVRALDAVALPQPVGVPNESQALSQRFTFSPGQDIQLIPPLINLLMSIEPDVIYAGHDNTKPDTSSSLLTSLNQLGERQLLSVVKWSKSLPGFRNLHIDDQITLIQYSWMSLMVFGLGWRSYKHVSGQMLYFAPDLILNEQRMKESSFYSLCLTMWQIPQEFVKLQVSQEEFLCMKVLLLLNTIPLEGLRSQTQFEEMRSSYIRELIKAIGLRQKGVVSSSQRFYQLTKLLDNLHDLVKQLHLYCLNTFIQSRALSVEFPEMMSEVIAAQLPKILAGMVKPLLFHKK

For assay [9] the target is unchanged. As to the kind of experiment: TOX21_PR_BLA_Followup_Antagonist_ratio: Tox21 HEK293 Progesterone Receptor (PR) Antagonism Beta-lactamase Follow-Up Assay, Ratio (AID 2283934).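 Note: PR-UAS-bla HEK293T cells stimulated with 1 nM R5020 agonist for 16 hr.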 In short, it runs like this:
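Antagonist mode used 1 nM R5020 (final) as agonist on a beta-lactamase reporter line in HEK293T cells. Activity was taken from the substrate cleavage ratio after 16 hr exposure.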

Assay [10] in a line: TOX21_PR_BLA_Followup_Agonist_viability: Viability Assessment in the Tox21 HEK293 Progesterone Receptor (PR) Agonism Beta-lactamase Follow-Up Assay (AID 2283935).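 Note: cells exposed to compound for 16 hr at 37 °C; signal loss means lower viability so actives are cytotoxic.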 In short, it runs like this: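 Multiplexed viability counter-screen: ATP-coupled luciferase signal measured after 30 min at room temperature, following 16 hr compound treatment of PR-UAS-bla HEK293T cells grown in charcoal-stripped serum.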

Assay [11] in a line: TOX21_PR_BLA_Followup_Antagonist_viability: Viability Assessment in the Tox21 HEK293 Progesterone Receptor (PR) Antagonism Beta-lactamase Follow-Up Assay (AID 2283936).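 Note: hits lower the luminescence signal meaning cytotoxicity.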 The method, boiled down:
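PR-UAS-bla HEK293T cells (3,000/well, 2% charcoal-stripped FBS) given compound plus R5020 agonist, 16 h at 37C. CellTiter-Glo added after bla read, 30 min at room temperature; luminescence loss indicates cytotoxicity.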

The target in assay [12] is PGR (gene 5241) (UniProt P06401). As to the kind of experiment: TOX21_PR_LUC_Followup_Agonist: Tox21 HEK293 Progesterone Receptor (PR) Agonism Luciferase Follow-Up Assay (AID 2283937; active = hit-call score of the fitted dose curve at least 0.9, where 1 is the maximum; inactive = score below 0.9). The method, boiled down:
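Agonist mode: reporter cells carrying PR-A and luciferase are treated 16 h with test compounds at 37C. Luciferase induction is measured by luminescence and fitted upward against DMSO.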

A short description of assay [13]: TOX21_PR_LUC_Followup_Agonist_viability: Viability Assessment in the Tox21 HEK293 Progesterone Receptor (PR) Agonism Luciferase Follow-Up Assay (AID 2283941).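 Note: loss of signal means cytotoxicity so actives lower viability.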 In short, it runs like this: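 Luminescent ATP quantitation (CellTiter-Glo) serves as the read-out; a drop flags cytotoxic compounds. Cells are HEK293-PR-A-luc grown in 10% charcoal-stripped FBS, plated 3,000/well, and exposed to compound for 16 h.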

Results filed as inconclusive are left out. The source made the active and inactive calls. Rule for the calls, unless noted: active = hit-call score of the fitted dose curve at least 0.9, where 1 is the maximum; inconclusive = response in the unintended direction; inactive = score below 0.9.

As usually defined, the AC50 is the midpoint of the concentration-response curve, whichever way the signal moves.

Turning to `CC(N)Cc1ccc2c(c1)OCO2` (stereo not given), the outcome in assay [1], in [2], in assay [3], in assay [4], in assay [5] and in assay [6] was inactive.
Regarding `O=C1C(Cl)C(CCl)CN1c1cccc(C(F)(F)F)c1` (stereo not given), the outcome in [1], in assay [2], in [3], in assay [7], in [4] and in assay [6] was inactive. For the same compound, the result (with PGR (gene 5241) [8]; with PGR (gene 5241) [9]; in assay [10]; in assay [11]; with PGR (gene 5241) [12]; in assay [13]) was inactive.
`Cc1ccc(Cl)c(O)c1`: the outcome in assay [1], in assay [2], in assay [3], in [4], in [5] and in [6] was inactive.
For `CN(C)[C@H](Cc1ccccc1)c1ccccc1`, the result in assay [1], in assay [3], in [4] and in assay [5] was inactive. Besides, in [2], the AC50 is 37.9 µM (active).
Consider `ClC=CCCl`, for which the result in [1], in assay [2], in [3], in assay [7], in assay [4] and in assay [6] was inactive.
